# Screens: PubChem BioAssay, National Center for Advancing Translational Sciences (NCATS)
# Only some compounds are listed: those with a hit (about 7.4% of all), similar ones and a draw of the others.
# Rab9 prom act – activates the Rab9 promoter; Huh7 Rab9 promoter-luciferase reporter, luminescence, 24 h; Potency, µM (doses to about 9.22 µM), for inactives: at the highest dose activation, negative = inhibition, hits mostly activators; 320,000 tested, 2.8% active; further: % of control where 0% means no effect; nearly all actives have a fitted effect of over 60% in size
#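 Cells were plated at 1500 per well in reduced-serum medium with 10% FBS and left 2 h. Compound in DMSO was then added for 24 h at 37 °C. Reporter signal was read by luminescence after 10 min with luciferase detection reagent.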
# KinaseGlo FLuc – blocks Kinase-Glo luciferase, a counter-screen artifact. Potency, µM (titrated, usually from 38.3 µM), inactives show at the highest dose activity change, negative = inhibition, hits mostly inhibitors. Q27757. 200,000 tested, 0.28% active. Kinase-Glo luciferase, ATP luminescence, 8 min; further: on the % scale 0 is the no-effect control and ±100 the full control effect; nearly all actives have a fitted effect of over 60% in size
#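 Compound is pinned into ATP-containing buffer (10 uM ATP, imidazole pH 7.2, 7 mM MgCl2). Kinase-Glo luciferase reagent is then added. Light output is recorded following an 8-min room-temperature incubation.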
# FLuc modulator – counter-screen for miR-21 project: firefly luciferase inhibitors or activators; P08659; Potency, µM (titrated, usually from 57.5 µM), without a hit: top-dose activity change, negative = inhibition, usual class: inhibitors; purified FLuc, Km substrates, luminescence inhibition; 360,000 tested, 6.9% active;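 further: plate controls were vehicle for no effect and reference inhibitor for full effect; nearly all actives have a fitted effect of over 55% in size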
# Target sequence (P08659 whole entry, looked up): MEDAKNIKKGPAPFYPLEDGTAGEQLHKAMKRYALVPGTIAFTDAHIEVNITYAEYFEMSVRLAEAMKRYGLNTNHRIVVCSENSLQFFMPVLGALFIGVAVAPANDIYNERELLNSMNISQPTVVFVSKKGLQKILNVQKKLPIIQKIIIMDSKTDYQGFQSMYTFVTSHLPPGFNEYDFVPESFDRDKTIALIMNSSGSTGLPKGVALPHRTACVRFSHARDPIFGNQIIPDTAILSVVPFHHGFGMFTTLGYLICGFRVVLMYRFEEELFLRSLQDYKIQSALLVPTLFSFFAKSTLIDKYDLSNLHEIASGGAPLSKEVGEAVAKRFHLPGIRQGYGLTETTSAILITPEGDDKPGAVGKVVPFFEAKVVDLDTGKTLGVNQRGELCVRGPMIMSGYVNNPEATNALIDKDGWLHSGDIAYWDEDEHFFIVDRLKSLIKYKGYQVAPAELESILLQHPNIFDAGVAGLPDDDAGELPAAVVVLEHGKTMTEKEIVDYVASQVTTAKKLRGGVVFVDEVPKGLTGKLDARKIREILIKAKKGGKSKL
#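 Purified P. pyralis luciferase (10nM final) with 10uM D-luciferin and 10uM ATP (Km levels) in 50mM Tris acetate pH 7.5, 10mM Mg acetate, 0.01% Tween-20, 0.05% BSA; qHTS 6-point titration, ~60 µM downward; luminescence read.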
# ELG1 genotox – induces genotoxicity in HEK293T cells with luciferase-tagged ELG1 | HEK293T ELG1-luciferase reporter, luminescence, 16 h | Potency, µM (series often up to 46 µM), for the others: at the highest dose activity change, positive = activation, usual class: activators | 330,000 tested, 1.3% active | AID 504466; further: % of control where 0% means no effect; nearly all actives have a fitted effect of over 60% in size
#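 After overnight (16 hr) compound treatment at 37 °C, ELG1-luciferase HEK293T cells were lysed with ONE-Glo; luminescence quantified 30 min later at room temperature.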
# SMN2 splice enh – enhancers of SMN2 splice variant expression; HEK293 SMN2-luciferase splicing reporter, luminescence, 30-36 h; Potency, µM (titrated, usually from 46.1 µM), for inactives: at the top dose activity change, positive = activation, actives largely listed as activators; 210,000 tested, 2.8% active; AID 1458; further: % of control where 0% means no effect; nearly all actives have a fitted effect of over 55% in size
#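 HEK293 cells carry an SMN2 minigene-luciferase reporter in which exon 7 inclusion puts luciferase in frame. Cells were seeded at 2000 cells/well, attached for 10-12 hours, then exposed to compounds for 30-36 hours at 37C before ONE-Glo luminescence.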
# NPC1 promoter act – activates the NPC1 promoter. Huh7 NPC1 promoter luciferase reporter, 24 h. Potency, µM (top dose mostly 9.22 µM), for the others: top-dose activation, usual class: activators. 320,000 tested, 2.4% active. AID 485313; further: % of control where 0% means no effect; nearly all actives have a fitted effect of over 60% in size
#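 In 1536-well qHTS, Huh7 cells harboring an NPC1 promoter–luciferase construct received compound for 24 h; activation was quantified by luminescence following luciferase reagent addition.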
# * marks the source's active call; other numbers are inactive results; ? = inconclusive; nt = no result given; [ ] = dose if it differs, or a comment. The call rests on the fitted dose curve; in most records, active means well fitted curve in the direction sought with a large enough effect; inconclusive means small, poorly fitted or top-dose-only effect, or another doubt; inactive means no such curve, though single readings can be large; an effect the other way counts as inactive or inconclusive. Potency means the concentration at half of the fitted maximal effect.
SMILES,Rab9 prom act,KinaseGlo FLuc,FLuc modulator,ELG1 genotox,SMN2 splice enh,NPC1 promoter act
CC(=O)N1N=C(c2ccccc2)CC1c1cn(C)c2ccccc12 (centres undefined),-5%,0%,19µM*,?,14%,-1%
C/C(CC(=O)Nc1cc(C)ccn1)=N\NC(=O)c1cccc(C)c1O,14%,nt,?,5.8µM*,nt,-10%
O=C(OCC1CC(c2ccccc2)=NO1)c1ccco1 (centres undefined),1%,nt,7.6µM*,2%,nt,-1%
Cc1cccc(C(=O)CC(=O)c2cc(Cl)ccc2O)c1,-2%,16%,-12%,-7%,-98%,-2%
Cc1noc(C)c1COc1ccccc1C(=O)NC1CCC(C)CC1 (centres undefined),18%,nt,2%,5%,nt,1%
CCOc1ccc(NC(=O)NC(C)c2c(-n3cccc3)sc(C)c2C)cc1 (centres undefined),nt,nt,4%,nt,11%,nt
CCOc1ccc(-c2cn(-c3ccc(OC)cc3)c(SCC(=O)Nc3ccccc3Cl)n2)cc1,nt,nt,2%,nt,nt,nt
Cc1ccc(-c2cnn(-c3cccc([N+](=O)[O-])c3)c2N)cc1,3.2µM*,-10%,12µM*,?,29%,2.2µM*
Cc1cc(C)n2nc(SCc3nnc(SCc4ccccc4Cl)s3)nc2n1,-4%,4%,17µM*,-1%,-56%,-3%
COc1ccc(C(=O)CCC(=O)Nc2ccc(F)cc2F)cc1,nt,nt,-10%,nt,nt,nt
O=C(O)c1ccccc1C(=O)c1ccc2c(c1)CCC2,-4%,nt,-1%,-1%,nt,4%
COc1ccc2nc(NC(=O)c3ccccc3F)sc2c1,0.32µM*,nt,0.34µM*,?,nt,0.45µM*
O=C(COC(=O)c1c2c(nc3ccccc13)CCCC2)c1cccs1,2%,1%,11µM*,-8%,-6%,11%
O=C(Nc1nnc(C2CC2)s1)c1ccc(Cl)nc1,?,nt,12µM*,?,nt,?
O=C(CCc1nnc2ccc(N3CCC4(CC3)OCCO4)nn12)NCc1ccccc1Cl,0%,nt,1%,3%,nt,-1%
CC(=O)Nc1cccc(-c2csc(NCc3ccco3)n2)c1,1%,-4%,17µM*,?,?,8%
CCOC(=O)c1ccc(CN(Cc2ccc(F)cc2)S(=O)(=O)c2ccc(F)c(C(=O)Nc3c(C)cccc3C)c2)cc1,nt,nt,-6%,nt,nt,nt
O=C(COc1ccccc1)NCC(c1ccc(Cl)cc1)N1CCCCC1 (centres undefined),nt,nt,5%,nt,nt,nt
N#Cc1ccc(NC(=O)Nc2ccc(Cl)cc2)cc1,-24%,6%,?,17%,-23%,22%
Nc1nnc(CC(=O)N/N=C/c2cccc(OCCOc3ccccc3)c2)s1,3.2µM*,6%,4%,0%,10µM*,?
Cc1[nH]c2ccccc2c1-c1csc(N)n1,1%,nt,0%,2%,nt,-5%
Cc1ccc(NC(=O)CSc2nnc(-c3cccnc3)o2)c(C)c1,-1%,nt,3%,?,nt,-3%
Cc1ccc(C2/C(=C(\O)c3ccc4c(c3)OCCO4)C(=O)C(=O)N2Cc2cccnc2)cc1 (centres undefined),-1%,nt,-2%,0%,nt,2%
CCc1nc2ccc(C)cc2c(C(=O)NC2CCCCC2C)c1C (centres undefined),-5%,-3%,3%,-1%,-11%,0%
CCC(=O)Nc1cccc(-c2cnc3ccccc3n2)c1,?,-3%,19µM*,?,19%,?
Cc1ccc(NC(=O)C2CCN(c3nn4cc(-c5ccc(C)cc5)nc4s3)CC2)cc1,nt,nt,32%,nt,nt,nt
Cc1[nH]c2ccccc2c1-c1cc(-c2cc(-c3c(C)[nH]c4ccccc34)on2)no1,nt,0%[7.66 µM],nt,nt,-4%[9.22 µM],nt
Cc1ccc(C(=O)CC(=O)COc2ccc(Cl)cc2C)cc1,0%,-1%,-6%,-5%,7%,0%
O=C(Nc1cccc(-c2cn3ccccc3n2)c1)c1cccc(Cl)c1,18%,1%,2.4µM*,-5%,-21%,-1%
CCCCOc1ccc(C(=S)N2CCC(C(N)=O)CC2)cc1,4.5µM*,-1%,24µM*,?,?,?
